Screening data deposited in PubChem BioAssay by National Center for Advancing Translational Sciences (NCATS).
An excerpt weighted towards active compounds, which were near 6.1% of everything screened.
D3 ag – agonists of human D3 dopamine receptor | 0.58% of 410,000 active | P35462 | max activation, % | D3R DiscoveRx beta-arrestin cells, luminescence, 90 min; in the data active = max activation above about 30%; also: 0% is about no effect
Target sequence (P35462 whole entry, looked up): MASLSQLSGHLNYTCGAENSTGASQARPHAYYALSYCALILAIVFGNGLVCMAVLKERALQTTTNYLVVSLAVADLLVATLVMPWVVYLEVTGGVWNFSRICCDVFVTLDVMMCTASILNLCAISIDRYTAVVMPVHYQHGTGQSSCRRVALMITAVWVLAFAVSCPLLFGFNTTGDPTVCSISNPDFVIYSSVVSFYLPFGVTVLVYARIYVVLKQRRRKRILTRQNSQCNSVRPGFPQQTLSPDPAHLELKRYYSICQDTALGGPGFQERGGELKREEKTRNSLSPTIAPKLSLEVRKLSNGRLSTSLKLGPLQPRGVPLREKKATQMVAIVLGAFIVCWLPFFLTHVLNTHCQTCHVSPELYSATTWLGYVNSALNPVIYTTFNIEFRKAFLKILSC
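Agonist-mode cell screen: cells plated at 1500/well and incubated overnight at 37 °C, then exposed to library compounds for 90 min at 37 °C. Detection reagent was added for 30–60 min at room temperature, and luminescence was read.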
D1 agonist – human D1 receptor agonism | P21728 | HEK293 T-REx D1 cells, calcium flux, agonist mode | activation, % at 2 µM | 1% of 360,000 active | AID 504660; in the data active = activation above about 30%; also: 0% is about no effect
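Inducible HEK293 T-REx D1 cells, force-coupled to calcium signalling, were plated at 4000 cells/well with tetracycline and held overnight at 30 C. After no-wash calcium dye loading, compound-evoked calcium rise over 180 s flagged agonists.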
D1 potentiator – potentiators of human D1 dopamine receptor | P21728 | HEK293 TREx D1 cells, calcium flux, dopamine EC20 potentiation | potentiation, % at 10 µM | 0.036% of 360,000 active | AID 504651; in the data active = potentiation above about 30%; also: 0% is about no effect
D1 antagonist – antagonists of human D1 dopamine receptor; activity change, negative = inhibition, % at 10 µM; 3.2% of 360,000 active; HEK293 TREx D1 cells, calcium flux, dopamine EC80; hits give low values; in the data active = activity change below about -30%; also: % is scaled to controls: 0 for no effect and ±100 for the full control effect
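Antagonism measured as reduced calcium response to an EC80 dopamine addition following 180 s compound pre-read; cells were inducible HEK293 Trex D1 plated overnight at 30 C, read kinetically at 1 cycle/sec.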
D3 antag – antagonists of human D3 dopamine receptor; P35462; D3R cells, DiscoveRx beta-arrestin luminescence, antagonist mode; hits give low values; max response, negative = inhibition, %; 2.5% of 360,000 active; in the data active = max response below about -50%; inconclusive = no clear call, values can overlap the other calls; also: % is scaled to controls: 0 for no effect and ±100 for the full control effect
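Cells expressing the human receptor were seeded at 1500 cells/well, incubated overnight at 37 degrees C in 5% CO2, then exposed to library compounds with dopamine controls for 90 minutes at 37 degrees C before luminescent detection.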
The depositor's hits bear a star; ? = inconclusive; / = not tested or not shown; ! = not confirmed by another sample.

SMILES	D3 ag	D1 agonist	D1 potentiator	D1 antagonist	D3 antag
Cc1cc(N2CCN(C)CC2)nc2ccc(NC(=O)Nc3ccccc3Br)cc12	-24.1	0.9	-6.4	-20.7	/
O=S(=O)(Nc1ccc2c(c1)OCO2)c1cccc(Br)c1	-3.9	-0.1	-1.2	-34.1*	9.8
COc1ccc(CNC(=O)CSc2nc3ccc(N)cc3s2)cc1	-3.5	0.1	-1.4	-31.9*	-4.4
CSc1ccccc1NC(=O)COc1nsnc1N1CCOCC1	-3.4	4.8	2.7	1.3	-18.4
CC1Cc2nc(SCC(=O)NCC3CCCO3)n(C)c(=O)c2S1 (centres undefined)	13.8	1.1	-0.5	0.2	-53.4*
Cc1ccc2nc(/C(C#N)=C/c3ccc(-c4ccccc4C(=O)O)o3)[nH]c2c1	2.3	49.2*	-4.7	-10.0	-0.6
COC(=O)c1cccc(NS(=O)(=O)c2ccc(OC)c(OC)c2)c1C	9.9	7.6	-2.8	-1.6	20.9
CN1CCN(CCCN2c3ccccc3Sc3ccc(C(F)(F)F)cc32)CC1	-14.0	26.9	-4.0	-80.5*	-104.4*!
CN1CCN(c2nc(NCCOC34CC5CC(CC(C5)C3)C4)nc(OCC(F)(F)F)n2)CC1	-12.9	-1.8	1.1	-3.3	-60.7*
O=C1c2ccccc2C2(c3ccccc3)N1CCN2C(=O)C(Cl)(Cl)Cl (centres undefined)	0.6	0.2	-2.6	-7.1	-15.6
Cc1ccccc1NC(=O)CSc1cn(CC(=O)N(C(C)C)C(C)C)c2ccccc12	-2.2	1.8	-4.9	1.0	/
COc1cccc(N=C2NC(=O)/C(=C/c3cc([N+](=O)[O-])ccc3O)S2)c1	-7.3	83.4*	2.6	34.3	-7.2
Cc1nn(C)cc1CNC(=O)C1C2CCC(C2)C1C(=O)O (centres undefined)	/	5.7	-3.4	-31.8*	/
COc1cc(OCc2ccc(C)cc2)ccc1CNC[C@H]1O[C@@H](n2cnc(C(N)=O)n2)[C@H](O)[C@@H]1O	12.2	/	/	/	8.7
Cc1cc(C)c(NC(=O)c2ccccc2C(=O)c2ccccc2)c(C)c1	-10.6	6.4	-5.0	-7.1	-6.1
O=C(c1ccccc1)N1CCN(C(=O)c2ccc3c(c2)OCCO3)CC1	-7.9	1.2	-3.0	-38.7*	-16.4
O=C(NCc1ccccc1Br)c1ccc2c(c1)OCCO2	-1.0	-0.2	-0.2	-9.2	0.1
Cn1c(=O)c2cc(NC(=O)CC(C)(C)C)ccc2n1-c1ccccc1F	-7.3	/	/	/	0.0
COc1ccc(C)cc1NC(=O)c1ccc2c(c1)CCN2S(=O)(=O)c1ccc(Cl)cc1	4.6	2.4	-1.1	11.2	/
COc1ccc(CNCCC(c2ccc(F)cc2)c2ccc(OC)cc2)cc1 (centres undefined)	-13.2	34.2*	-4.8	4.3	-18.3
CCn1cc(Br)c(C(=O)Nc2ccccc2C(=O)OC)n1	-4.9	9.8	-0.4	-36.4*	1.8
Cc1cc(C(=O)CN2C(=O)NC(C)(c3cccc(Br)c3)C2=O)c(C)n1Cc1ccco1 (centres undefined)	3.3	2.0	3.6	-36.8*	7.7
COc1ccc(N2CCN(c3ncnc4onc(C)c34)CC2)cc1	0.1	20.8	-8.8	-36.4*	/
O=C1NC[C@H](CCCCN2C[C@H](Cc3ccccc3)N(Cc3ccccc3)C(=O)C2=O)N(CCc2ccccc2)C1=O	-7.0	/	/	/	0.0
Cc1ccc(C)n1NC(=O)c1ccccc1Cl	-0.7	2.7	-3.1	-10.2	12.6
SMILES	D3 ag	D1 agonist	D1 potentiator	D1 antagonist	D3 antag
CC(=O)Nc1ccc(NC(=O)C(NC(=O)c2ccc(Cl)cc2)C(C)C)cc1 (centres undefined)	2.0	/	/	/	-15.4
O=c1[nH]nc(Cc2ccc(-c3cccc(Cl)c3)o2)c2ccccc12	1.3	6.9	0.0	-2.2	-61.3*
CC1=C/C(=C(\c2cc(C)c(O)c(Br)c2)c2ccccc2S(=O)(=O)O)C=C(Br)C1=O	-21.9	3.8	-7.0	-16.0	-51.7*
Cc1c(Cl)cccc1NC(=O)CCN1C(=O)NC(C)(C)C1=O	-0.4	0.6	-0.6	1.1	12.8
Cc1occc1-c1nnc(SCC(=O)Nc2ccccc2-c2ccccc2)n1C	-4.4	0.2	-2.1	0.4	-57.2*
CSc1nc2cc(C)nn2c(-c2ccccc2Cl)c1C#N	1.9	0.1	6.5	4.4	0.1
CCOc1ccc(C(=O)NCCn2cc(SCC(=O)Nc3ccc4c(c3)OCCO4)c3ccccc32)cc1	19.1	0.1	-1.1	14.0	/
Cc1ccc(-n2c(O)c(/C=C3/C(c4ccccc4)=Nc4ccccc43)c(=O)[nH]c2=O)cc1	-4.2	-0.2	-0.9	5.2	-2.3
O=C(Nc1cc2c(cc1C(=O)c1cccc(Br)c1)OCCO2)c1ccccc1F	3.2	1.4	-3.4	5.3	/
COc1ccc(CCNC(=O)c2ccc(CN3CCC(Cc4ccccc4)CC3)cc2)cc1	-8.7	3.2	0.6	-7.5	-17.1
CCOc1ccc(CN(C(=O)c2cccs2)C2CCS(=O)(=O)C2)cc1 (centres undefined)	2.3	1.7	-7.5	-43.5*	-8.6
Cc1ccc2nc(SCC(=O)Nc3cccc([N+](=O)[O-])c3)[nH]c2c1	-17.5	0.1	-4.1	-6.5	-52.1*
Cc1ccc(S(=O)(=O)N2CCC(C)CC2)cc1	7.7	0.0	-0.3	-17.4	4.5
CC(C)CC(=O)Nc1ccnn1C1CCN(C(=O)c2ccc(F)cc2Cl)CC1	-4.0	2.0	5.5	2.5	-23.8
CC1(C)CC(=O)c2c(oc3c(Cl)cc(NS(=O)(=O)c4ccc(Br)cc4)cc23)C1	3.5	0.2	-2.0	2.2	/
Cc1c(C)c2ccc(Oc3ccc([N+](=O)[O-])cc3C(F)(F)F)c(C)c2oc1=O	2.7	2.7	-3.5	-33.3*	5.8
COc1nn(-c2ccccc2)c(=O)c(Cl)c1Cl	-7.2	-0.2	-3.7	-5.9	-63.5*
Cc1cccc(C)c1C(O)c1ncc(-c2ccc(Cl)cc2)[nH]1 (centres undefined)	2.4	/	/	/	6.8
COC(=O)COc1nsnc1N1CCOCC1	-0.8	1.4	-5.5	-60.4*	28.6
Cc1cc(N2C(=O)C(O)=C(C(=O)c3ccco3)C2c2cccnc2)no1 (centres undefined)	/	11.3	-5.5	1.4	/
CCSC1=C(C#N)C(c2ccc(F)cc2)CC(=O)N1 (centres undefined)	-2.4	1.4	-5.8	-32.4*	-8.2
Nc1c(C(=O)NCc2ccco2)c2nc3ccccc3nc2n1CCc1ccccc1	6.4	8.3	-2.5	-9.7	44.4
COc1cc(C#Cc2c(-c3cncn3C)n(C)c3ccc(-c4ccc(CN5CCOCC5)cc4)cc23)cc(OC)c1	56.8*	/	/	/	132.2
Cc1ccccc1Nc1nnc(SCc2cc([N+](=O)[O-])cc3c2OCOC3)s1	-4.9	2.1	-0.7	-1.2	12.8
Cn1c(SCC(=O)c2cc(Cl)c(Cl)s2)nnc1-c1ccco1	2.0	-0.6	-0.7	-68.2*	10.9
CCc1cccc(OCCCn2ccnc2)c1	17.2	5.6	-1.9	-31.5*	-9.9
COCCCNC(=O)c1ccccc1N(Cc1ccccc1)S(=O)(=O)c1ccccc1	1.1	2.8	-4.0	8.0	7.0
Cc1n[nH]c(=O)c2c1nnn2Cc1ccccc1Cl	5.7	0.3	-6.7	-51.5*	0.0
COc1ccc(/C=C/C(=O)Nc2ccccc2C(=O)O)cc1	-1.3	0.1	-10.8	14.1	4.1
Cc1cccc(C2=NN(c3ccccc3)[C@H](CO)[C@H]2c2ccccc2)c1	41.7*	/	/	/	13.7
